Measured values as given in PubChem BioAssay (Tox21).
“And” between values parts separate entries of the source, which are not always exact repeats. Identical values can stand only once. Inconclusive results are not listed. Entries that show only a call come without a potency. Some compounds were tested as several samples or in several runs, with calls that do not always agree. The source made the active and inactive calls. Calls come from the whole dose curve.

Test: Nuclear factor erythroid 2-related factor 2/antioxidant responsive element (Nrf2/ARE) small molecule agonists: luciferase reporter gene qHTS assay in human keratinocytes (AID 1919969); note: nearly all actives have a fitted effect of over 35% in size
Potency is the fitted concentration of half-maximal effect.

SMILES | Potency
CC(C)(C)CC(C)(C)c1ccc(O)cc1 | inactive
CCOS(C)(=O)=O | inactive
O=C(O)C(F)(F)C(F)(F)C(F)(F)C(F)(F)C(F)(F)C(F)(F)C(F)(F)C(F)(F)C(F)(F)C(F)(F)F | inactive
CCNc1nc(Cl)nc(NCC)n1 | inactive
CCOC(=O)c1ccccc1S(=O)(=O)NC(=O)Nc1nc(Cl)cc(OC)n1 | inactive
COc1ccc2c3c1O[C@H]1[C@H](O)CC[C@H]4[C@@H](C2)N(C)CC[C@@]341 | inactive
CCCCCCI | inactive
CCC(C)n1c(=O)[nH]c(C)c(Br)c1=O (stereo not drawn) | inactive
Nc1cccc(Cl)c1 | inactive
O=[N+]([O-])c1ccc(Cl)cc1 | inactive
Cc1ccc(N)cc1N | 26.6 µM (active) and 30.6 µM (active)
Cc1ccccc1N | inactive
Cc1ccc(C(=O)Cl)cc1 | inactive
CN(C)NC(=O)CCC(=O)O | inactive
CC(C)=CC1C(C(=O)OCN2C(=O)C3=C(CCCC3)C2=O)C1(C)C (stereo not drawn) | 48.6 µM (active) and 26.6 µM (active)
COCCl | inactive
C1CN2CCN1CC2 | inactive
CC1(C)Cc2cccc(O)c2O1 | inactive
COP(=O)(OC)OC | 61.6 µM (active) and inactive
N#Cc1ccncc1 | inactive
CCOP(=O)(OCC)SCCSCC | inactive and 68.6 µM (active)
CC(C)(O)C(=O)Nc1ccc([N+](=O)[O-])c(C(F)(F)F)c1 | inactive
O=C1C2CC=CCC2C(=O)N1SC(Cl)(Cl)Cl (stereo not drawn) | 54.3 µM (active) and 7.57 µM (active)
COc1ccccc1OC | inactive
C=CCO | inactive
Oc1ccccc1-c1ccccc1 | 62.6 µM (active) and inactive
CCCC[n+]1ccc(C)cc1 | inactive

SMILES | Potency
Nc1ncn[nH]1 | inactive
CCCCCCCCCCCC(=O)O | inactive
c1cc2c(c(N3CCNCC3)c1)OCCO2 | inactive
OCCOc1ccccc1 | inactive
Cn1c(N)nc2c3cccnc3ccc21 | inactive
C[C@]12C=CC3=C4CCC(=O)C=C4CC[C@H]3[C@@H]1CC[C@@H]2O | 27.1 µM (active) and 58 µM (active)
CC(C)Nc1ccc(Nc2ccccc2)cc1 | 9.65 µM (active) and 24.3 µM (active)
CCCCCCCCCCCCCCCCn1cc[n+](C)c1 | inactive
Nc1ccc(Cl)cc1N | 31.9 µM (active) and 19.3 µM (active)
O=P(OCC(Br)CBr)(OCC(Br)CBr)OCC(Br)CBr (stereo not drawn) | inactive
CCOC(=O)Nc1cccc(OC(=O)Nc2ccccc2)c1 | inactive
CCC[N+](=O)[O-] | inactive
C=C(C)C(=O)OCC(CC)CCCC (stereo not drawn) | inactive
CCN(CC)Cc1nccn1-c1ccc([N+](=O)[O-])cc1C(=O)c1ccccc1Cl | inactive
O=NN(c1ccccc1)c1ccccc1 | inactive
Nc1c(Br)cc([N+](=O)[O-])cc1[N+](=O)[O-] | inactive
Cc1coc2c1CCC(C)C2 (stereo not drawn) | inactive
Clc1ccc(C(c2ccc(Cl)cc2)C(Cl)Cl)cc1 | 15.6 µM (active) and inactive
Cc1ccc2ccccc2c1 | inactive
CNC(=O)Oc1cccc2c1OC(C)(C)C2 | inactive
O=C(NCc1cccnc1)Nc1ccc([N+](=O)[O-])cc1 | inactive
CCCCCCCCCC(CC)c1ccc(S(=O)(=O)O)cc1 (stereo not drawn) | inactive and 21.7 µM (active)
O=P1(NCCCl)OCCCN1CCCl (stereo not drawn) | inactive
CCNc1nc(Cl)nc(NC(C)(C)C#N)n1 | inactive
N#CCC#N | 61.1 µM (active)
c1ccc2c(c1)oc1ccccc12 | inactive
